# Data taken from ChEMBL document CHEMBL4513216, “Probing the Open Global Health Chemical Diversity Library for Multistage-Active Starting Points for Next-Generation Antimalarials” (ACS Infect Dis, 2020).
# The campaign covered roughly 69,000 compounds. About 8,600 (12%) showed an effect of 50% or more. The full list was thinned out, with strong results kept by preference.
# Tested on: Plasmodium berghei
# Assay: Screen against P. berghei liver stage (PbLuc), transformed with Luciferase, at 10uM
# Type: functional, HepG2
# Details: tested at 10 uM
row,SMILES,INHIBITION
1,CCc1nccn1-c1cncc(C2CCCN2Cc2ccccc2)n1 (stereo unspecified),45.6%
2,CCN1CC(CN(C)Cc2nc(-c3cccc(Cl)c3)oc2C)CC1=O (stereo unspecified),29.8%
3,COCCCN1CCCC1c1noc(C2CC2)n1 (stereo unspecified),2.97%
4,CC(C)(C)n1ncc2c1NC(=O)CSC2c1ccsc1 (stereo unspecified),-14.7%
5,CC(NCc1cnc(C2CCC2)s1)c1ccccc1-n1cccn1 (stereo unspecified),11.9%
6,Cc1cnc(CN2CCC(N(C)Cc3nnc(C)n3C)C2)cn1 (stereo unspecified),62.3%
7,Cn1nc(-c2ccc(Cl)cc2)c(Br)c1C(=O)O,65.6%
8,NC(=O)c1cnn2c(C3CCCN(C4CCOCC4)C3)ccnc12 (stereo unspecified),10.51%
9,Fc1cccc(CN2CCC(c3noc(-c4ccccn4)n3)CC2)c1F,-6.73%
10,O=C(NCC1CCS(=O)(=O)C1)c1ccc(NC(=O)c2ccco2)cc1 (stereo unspecified),18.6%
11,Cn1cc(CN2CCc3onc(COCC4CC4)c3C2)cn1,5.96%
12,CC(C)CN1CCO[C@H]2CCN(c3cnccn3)CC[C@@H]21,16.6%
13,Cc1ccc(C)c(CSc2nnc([C@@H](N)C(C)C)o2)c1,34.5%
14,Cn1cc(CN2CCCC(c3nccnc3-c3cccc(F)c3)C2)cn1 (stereo unspecified),9.05%
15,CNC(=O)[C@@H]1C[C@@H]2CCN(Cc3ccoc3)C[C@H]2O1,30.3%
16,CNC(=O)[C@H]1C[C@@H]2CN(Cc3cccnc3OC)C[C@@H]2N1C(C)C,33.4%
17,Cc1cnc2c(C(=O)N(C)Cc3cc(C4CC4)[nH]n3)cnn2c1,21.8%
18,Cn1cccc1C(=O)N1C[C@@H]2CCCO[C@@H]2[C@H](N2CCOCC2)C1,30.5%
19,CC(C)Oc1ncccc1CNC(=O)N1CCC1,54.4%
20,Cc1nn(C)c(C)c1CCC(=O)NCc1cccnc1OC1CCCC1,56.6%
21,COc1ccc(CN(C)Cc2c(C)noc2C)c(Cl)c1OC,14.3%
22,CCN1C[C@@H]2CN(S(=O)(=O)c3cccs3)C[C@@H]2C1=O,-24.5%

row,SMILES,INHIBITION
1,CC(C)n1cc(S(=O)(=O)N2CCSCC2)cn1,-28.8%
2,O=C(NCCCO)C1(CC2CC(c3ccc(F)cc3)=NO2)CCOCC1 (stereo unspecified),36%
3,CN(C)c1cccc(C(=O)N2CCCc3cc(OC(F)(F)F)ccc32)c1,43.4%
4,Cc1cccc(OC2CCN(C(=O)NCCn3ccnc3)CC2)c1C,-4.13%
5,Cc1nc(CNCc2cccnc2Oc2ccc(C)c(F)c2F)c[nH]1,75.3%
6,Cc1cc(C)nc(NC2CCCN(CCCc3ccccc3)C2)n1 (stereo unspecified),31.1%
7,CCS(=O)(=O)Nc1ccc2oc(C)c(C(C)=O)c2c1,28.5%
8,Cc1nc(C2CCCN(C(=O)c3cc4c(s3)CCCC4)C2)no1 (stereo unspecified),11.2%
9,CCC(C)N(Cc1cccnc1)C(=O)c1ccc(NS(=O)(=O)CC)cc1 (stereo unspecified),18.8%
10,O=C(c1n[nH]c(=O)c2ccccc12)N1CCCCC1c1ccn[nH]1 (stereo unspecified),40.9%
11,Cc1ccc(NCCCNc2nccc(-c3cn(C)nc3C)n2)nc1,51.2%
12,OCc1cccc(CNCc2cccc3c2OCCO3)c1,-33.4%
13,CCC(O)CN1CCN(C(=O)Cc2ccccc2Cl)CC1 (stereo unspecified),18.625%
14,COc1ccc(S(=O)(=O)C2CCN(C(=O)c3cc(C)cs3)CC2)cc1,65.2%
15,CCCN(C)S(=O)(=O)N1CCCC1c1ccco1 (stereo unspecified),10.47%
16,CCc1nn(C)c(Cl)c1CN1CCN(c2ccc(Cl)nn2)CC1,66.6%
17,O=C(C1CCOCC1)N1C[C@H]2CCC[C@@]2(COc2cccnc2)C1,23.6%
18,Cc1oncc1C(=O)N1CC[C@H]2[C@H](C[C@@H](CN(C)C)N2CC2CC2)C1,33.5%
19,Cc1cccc(CN2C(=O)CC[C@@H]3[C@H]2CCN3Cc2cccnc2)n1,31.1%
20,COc1ccc(C2CCCN2S(=O)(=O)c2cc(F)ccc2F)cc1 (stereo unspecified),62.6%
21,CNS(=O)(=O)c1ccc(CNC(=O)NCC2CCCO2)cc1 (stereo unspecified),0.932%
22,COc1cccc(C2CCN(c3ccc4cc[nH]c4n3)C2)c1OC (stereo unspecified),89.9%

row,SMILES,INHIBITION
1,Cc1ccc2c(c1)c(C)cc(=O)n2CCCN,-17%
2,CCSCCOC(=O)CCCc1ccc2c(c1)CC(=O)N2,54.9%
3,N#Cc1cccc(C(=O)N2CCCC(C(=O)CCc3ccccc3)C2)c1 (stereo unspecified),-8.66%
4,Cc1nc(C)n(CC2CN(CCC(=O)N3CCCCC3)CCO2)n1 (stereo unspecified),21.5%
5,CCC1CCN(CCn2cnc3c(C)csc3c2=O)CC1,-7.25%
6,CCc1nc2n(n1)CCCC2NC(=O)Nc1cc(OC)ccc1C (stereo unspecified),13.5%
7,CC(C)c1nc(CN(C)C2CCN(CCn3cc(C#N)cn3)C2)no1 (stereo unspecified),29.2%
8,CC(=O)c1c(F)cccc1N1CCC(C(N)=O)CC1,-13.1%
9,Cc1cc(C)nc(Nc2cc(C3CCCN(C)C3)nc(C)n2)n1 (stereo unspecified),46.1%
10,CC(C)c1nnc2n1CCN(CCS(=O)(=O)c1ccccc1)C2,4.71%
11,O=S(=O)(c1ccc(F)cc1)n1cc(Cl)cn1,51%
12,CN1CC(=O)N(c2ccsc2)CC12CCN(C(=O)CC1CCCC1)C2 (stereo unspecified),21.8%
13,Cn1cc(-c2nnn3c2COC(CNCc2ccncc2)C3)cn1 (stereo unspecified),39.3%
14,CCOc1ccc(Cl)cc1C1CCCN1 (stereo unspecified),18.2%
15,N#Cc1cccnc1N[C@@H]1c2ccccc2C[C@@H]1O,22.9%
16,CCOC(=O)C(C)Nc1cccc(COCc2ccco2)c1 (stereo unspecified),12.1%
17,COCCN(Cc1cnn(C)c1)C(=O)C1CCC(=O)N(C2CCCC2)C1 (stereo unspecified),20.3%
18,COCc1nn(C(C)C)c2c1CCN(Cc1ccccn1)C2,-18.4%
19,COc1ccccc1C(C)CC(=O)N1CCCS1(=O)=O (stereo unspecified),-6.7%
20,CC(C)Cc1noc(CN2CCOCC2)n1,1.48%
21,Cc1nc(C)c(C(=O)Nc2cnn(CC(=O)NC3CCCC3)c2)s1,54.5%
22,O=C(Nc1nnc(C2CC2)s1)NC1CCOc2ccccc21 (stereo unspecified),54.4%

row,SMILES,INHIBITION
1,O=C(CCc1cc2n(n1)CCCNC2)N1CCN(C2CCCC2)C(=O)C1,-34.8%
2,COc1ccc(OC)c(-c2cc(C(=O)NCC3(CO)CC3)n(C)n2)c1,6.54%
3,C=C(C)COc1ccccc1C(=O)N1CCC(C(=O)NCC)C1 (stereo unspecified),48.5%
4,Cc1cccc(C(=O)Nc2cccc3c2CCCC3)n1,-45.5%
5,O=C(c1ccncc1)N1CCOC2(COCCN(c3cncnc3)C2)C1 (stereo unspecified),37.8%
6,CN(Cc1ccco1)C(=O)CN1C(=O)c2ccccc2C1=O,33.4%
7,CCn1ncnc1C1CC(=O)NCc2nc(N3CCCC3)sc21 (stereo unspecified),-32.5%
8,CN1C[C@@H](C(=O)N(C)C)[C@@]2(CCc3ccccc3C(=O)N2)C1,4.41%
9,CCCN(Cc1nnnn1C1CC1)CC1COc2ccccc2O1 (stereo unspecified),-16.6%
10,CC(C)N(C)C[C@H]1C[C@@H]2CN(Cc3ccco3)C[C@@H]2O1,8.74%
11,CN(C)C(=O)Cn1cc(C(=O)NCCc2cccc(Cl)c2Cl)nn1,-8.4%
12,Cc1cccc(OC2CCN(C(=O)NCc3cc[nH]n3)CC2)c1C,88.4%
13,CC1=CC(C)(C)N(CN2C(=O)c3ccccc3C2=O)c2ccccc21,44.6%
14,CC(C)(C)c1nc(C(C)(C)NC(=O)C2CC(=O)N(CC3CC3)C2)no1 (stereo unspecified),-17.6%
15,O=C(c1ccccc1F)N1CCN(c2ccc(-n3cccn3)nn2)CC1,0.472%
16,O=C(NCCC(=O)N1CCCc2ccccc21)c1c(F)cccc1F,-57.4%
17,CNC(=O)CCS(=O)(=O)Cc1coc(-c2ccc(F)cc2)n1,7.43%
18,Cc1cccc2c1NC1(CCOCC1)NC2=O,48%
19,c1cnn(CC2CN(c3ncnc4[nH]ccc34)CCO2)c1 (stereo unspecified),13.3%
20,O=C(NC1CC1)c1cnc(-c2noc3cc(N4CCCCC4)ccc23)s1,95.5%
21,Cc1ccc(OCC(C)NS(C)(=O)=O)cc1C (stereo unspecified),15.7%
22,COCCCNC(=O)CN(C)C(=O)c1cc2cc(C)ccc2nc1C,5.885%

row,SMILES,INHIBITION
1,Cn1nc(Cn2cccn2)c2c1CN(C1CCOCC1)C2,44.2%
2,COc1ccc(Cl)cc1-n1nc(C2CCCC2)nc1Cn1cnnn1,70.4%
3,Cc1cccc(CN2C[C@@H]3CN(C(=O)C4CCOC4)C[C@@H]3C2=O)c1 (stereo partly specified),53%
4,CCc1cnc(CN(C)C(=O)NC2CCN(C)C2=O)s1 (stereo unspecified),68.2%
5,Cc1ncccc1CNCC1COC2(CCCCC2)O1 (stereo unspecified),74.9%
6,CCCc1cc(N2CCC(NC3CCOCC3)CC2)nc(C)n1,22.1%
7,CN(CCc1ccccn1)C1CCCN(Cc2noc(C3CC3)n2)C1 (stereo unspecified),24.1%
8,Cc1cccc(CN2CC[C@@H]3[C@@H]2CCN3C(=O)c2cc(C)oc2C)n1,-6.23%
9,CCC1=N[C@@]2(CC[C@@H]3CN(Cc4ccccc4F)C[C@@H]32)C(=O)N1,10.5%
10,O=C1Nc2ccccc2NC12CCN(c1cccc(C(F)(F)F)n1)CC2,76%
11,CN1CCN(Cc2ccc(Cl)cc2)CC1C(=O)O (stereo unspecified),17%
12,O=C(C1CC1)N1CCC2(CCCN2Cc2ccc(F)cc2)CC1,13.7%
13,Cc1cnn(CC2CCCCN2Cc2cc(C)no2)c1 (stereo unspecified),4.245%
14,O=C(c1ccnn1-c1ccc2ccccn12)N1CCCC1,30.3%
15,Cc1ncc(C)c(N2CCC(Cc3ccc(Cl)cc3)(C(=O)O)CC2)n1,12.7%
16,Cn1cc(C(=O)N2CCCC(c3cc(O)n(C)n3)C2)cn1 (stereo unspecified),19.6%
17,Cc1ccc(N2C[C@H]3CCC[C@@H](CN4CCOCC4)[C@H]3C2)nn1,61.9%
18,NCC1[C@H]2CN(Cc3ccccc3)C[C@@H]12 (stereo partly specified),5.73%
